High-throughput results (PubChem)
This is a sample that favours compounds with a hit; in the whole collection about 7.3% have one here.
FLuc counter = qHTS profiling assay for firefly luciferase inhibitor/activator using purifed enzyme and Km concentrations of substrates (counterscreen for miR-21 project); Luciferin 4-monooxygenase (Photinus pyralis), P08659; purified FLuc, Km substrates, luminescence inhibition; Potency, µM (series often up to 57.5 µM), for inactives: at the highest dose activity change, negative = inhibition, most hits filed as inhibitors; 6.9% of 360,000 active;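 note: plate controls were vehicle for no effect and reference inhibitor for full effect; nearly all actives have a fitted effect of over 55% in size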
Target sequence (P08659 whole entry, looked up): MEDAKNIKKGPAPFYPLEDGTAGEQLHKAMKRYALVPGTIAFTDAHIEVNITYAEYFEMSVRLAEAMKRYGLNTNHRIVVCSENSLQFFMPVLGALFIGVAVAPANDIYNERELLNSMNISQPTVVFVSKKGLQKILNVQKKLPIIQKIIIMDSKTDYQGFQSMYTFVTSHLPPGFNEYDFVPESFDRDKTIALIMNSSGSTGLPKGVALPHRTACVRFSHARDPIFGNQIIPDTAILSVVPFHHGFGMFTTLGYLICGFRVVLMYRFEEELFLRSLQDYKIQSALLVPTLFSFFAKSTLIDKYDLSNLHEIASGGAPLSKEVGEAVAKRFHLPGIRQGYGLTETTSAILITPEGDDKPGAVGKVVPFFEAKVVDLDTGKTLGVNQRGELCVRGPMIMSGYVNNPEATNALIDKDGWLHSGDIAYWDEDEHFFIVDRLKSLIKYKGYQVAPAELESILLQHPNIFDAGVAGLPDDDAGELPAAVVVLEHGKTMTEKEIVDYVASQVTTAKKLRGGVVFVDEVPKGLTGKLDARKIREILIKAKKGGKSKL
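Biochemical qHTS of compounds, final roughly 60 µM downward over six points, against 10 nM purified firefly luciferase using Km concentrations of substrates (10 uM D-luciferin, 10 uM ATP) in Tris acetate pH 7.5 buffer; luminescence output.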
NPC1 prom act = qHTS Assay for NPC1 Promoter Activators. 2.4% of 320,000 active. Huh7 NPC1 promoter luciferase reporter, 24 h. Potency, µM (top dose mostly 9.22 µM), inactives show at the top dose activation, actives largely listed as activators; note: % of control where 0% means no effect; nearly all actives have a fitted effect of over 60% in size
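Luciferase expression driven by the NPC1 promoter was measured in stably transfected Huh7 cells after a 24 h compound incubation, using a luciferase reagent and a luminescence read.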
SMN2 splice up = qHTS Assay for Enhancers of SMN2 Splice Variant Expression | HEK293 SMN2-luciferase splicing reporter, luminescence, 30-36 h | Potency, µM (highest dose often 46.1 µM), inactives show at the top dose activity change, positive = activation, hits mostly activators | 2.8% of 210,000 active; note: % of control where 0% means no effect; nearly all actives have a fitted effect of over 55% in size
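qHTS luciferase splicing reporter: luminescence rises when SMN2 exon 7 is included in transfected HEK293 cells. Compound exposure lasted 30-36 h at 37C, with 4.5 mM final sodium butyrate as control, followed by a ONE-Glo read.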
Rab9 prom act = qHTS Assay for Rab9 Promoter Activators; Huh7 Rab9 promoter-luciferase reporter, luminescence, 24 h; 2.8% of 320,000 active; Potency, µM (titrated, usually from 9.22 µM), without a hit: at the top dose activation, negative = inhibition, actives largely listed as activators; AID 485297, 2010; note: % of control where 0% means no effect; nearly all actives have a fitted effect of over 60% in size
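Quantitative HTS format; Huh7 Rab9-luciferase reporter cells (1500/well) receive compound 2 h post-plating, incubate 24 h at 37 °C, then get luciferase reagent for 10 min before luminescence reading.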
Luc counter = Counterscreen for Luciferase (Kinase-Glo TM) Inhibition | AID 1379, 2008 | Potency, µM (top dose mostly 38.3 µM), inactives show top-dose activity change, negative = inhibition, hits mostly inhibitors | Kinase-Glo luciferase, ATP luminescence, 8 min | 0.28% of 200,000 active; note: % is set by controls: 0 for no effect and ±100 for the full control effect; nearly all actives have a fitted effect of over 60% in size
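Inhibition of Kinase-Glo luciferase light generation was assessed at 10 uM ATP in pH 7.2 imidazole buffer, with luminescence measured after eight minutes at ambient temperature.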
Starred values were filed as active, the others as inactive; ? = inconclusive; . = no result given. Calls come from the whole dose curve; as a rule, active = well fitted curve in the direction sought with a large enough effect; inconclusive = small, poorly fitted or top-dose-only effect, or another doubt; inactive = no such curve, though single readings can be large; an effect the other way counts as inactive or inconclusive. Potency is the fitted concentration of half-maximal effect.

SMILES | FLuc counter | NPC1 prom act | SMN2 splice up | Rab9 prom act | Luc counter
C/C(=N\NC(=O)c1cccc(N/N=C(\C)c2ccco2)c1)c1ccco1 | 13.5µM* | 16.3% | -3.8% | ? | -6.4%
C/C(=N\Nc1nnc2c3ccccc3n(C)c2n1)c1ccc(C)o1 | 16.9µM* | 3.2% | -24.2% | 9.0% | -0.8%
CCc1ccc(C(=O)Nc2ccc3c(c2)n(C)c(=O)n3C)cc1 | 15.1µM* | -4.4% | . | ? | .
CCNC(=S)Nc1ccc(N2CCCCC2)cc1 | -14.3% | 26.2% | 17.8µM* | 24.7% | -0.6%
Cn1c(COc2ccc(F)cc2)nc2ccccc21 | 13.5µM* | 2.51µM* | . | 3.55µM* | .
COc1cc(NC(=O)c2ccc(-n3cnc4cccnc43)cc2)cc(OC)c1 | -1.4% | . | . | . | .
NC(=O)[C@@H]1CCCN1C(=O)c1ccc2oc(CCc3ccccc3)nc2c1 | -19.0% | ? | . | ? | .
CC(C)C1N=C(c2ccc3c(c2)OCO3)CC(c2ccccc2O)N1 (centres undefined) | 10.7µM* | ? | -1.0% | ? | -10.4%
O=C(CCS(=O)(=O)c1cccs1)NC1CCCCCC1 | 16.9µM* | 2.82µM* | 19.6% | 3.55µM* | -2.9%
O=C(Nn1c(O)c(C=C2N=c3ccccc3=N2)sc1=S)c1ccccc1 | 6.01µM* | 0.0% | 0.3% | -3.8% | -3.9%
CCC(=O)Nc1nc2ccc([N+](=O)[O-])cc2s1 | -17.7% | 19.8% | . | 3.4% | .
CCC(=O)Nc1cccc(-c2nc3ccc(C)cc3o2)c1 | 2.39µM* | 2.82µM* | . | 4.47µM* | .
COc1ccc(C(=O)O)cc1Nc1nc2ccc(C)cc2n2cnnc12 | -13.6% | . | 2.0% | . | .
Cc1cc(=O)n2nc(-c3ccccc3)sc2n1 | ? | ? | 12.6µM* | 2µM* | -23.8%
O=C(c1cc(-c2ccc(Cl)c(Cl)c2)on1)N1CCN(c2ccccc2)CC1 | ? | -6.3% | -1.8% | 0.7% | 12.6%
O=C(CSc1nnc(NC(=O)c2c(F)cccc2F)s1)NCC1CCCO1 (centres undefined) | -3.3% | 1.6% | . | 1.4% | .
CCC(=O)Nc1ccc2c(c1)ncn2-c1ccccc1OC | -13.1% | 1.8% | 4.1% | -1.5% | -0.2%
COC(=O)c1ccc(CSc2nc3ccccc3o2)cc1 | 1.07µM* | 1.58µM* | 22.4µM* | 0.891µM* | -6.9%
COc1cc(C(=O)Oc2ccccc2/C=N/NC(=O)c2ccc(C)cc2)cc(OC)c1OC | 6.01µM* | ? | -64.7% | ? | 0.3%
CC(=O)c1cccc(NC(=O)c2c(N3CCCC3=O)c3cc(F)ccc3n2C)c1 | 1.0% | . | . | . | .
CCOC(=O)Cn1c(O)c(N=NC(=O)OC)c2ccccc21 | 2.6% | 2.3% | . | 2.7% | .
O=Cc1ccccc1-n1cccn1 | -0.2% | 1.2% | -0.8% | -0.7% | 1.5%
CCOc1ccc(NC(=O)c2ccccc2OC)cc1 | 12µM* | ? | ? | ? | -12.3%
O=C(COC(=O)c1ccccc1)NC12CC3CC(CC(C3)C1)C2 | 6.75µM* | -1.7% | . | 0.3% | .
CC(=O)OCc1cnc(C)c2oc(=O)c(C(=O)Nc3cccc(F)c3)cc12 | -3.3% | . | . | . | .
SMILES | FLuc counter | NPC1 prom act | SMN2 splice up | Rab9 prom act | Luc counter
COc1ccccc1N1CCN(c2nc3ccc(C)cc3nc2-n2nc(C)cc2C)CC1 | -2.7% | . | -7.0% | . | .
S=C(N/N=C/c1ccccc1Cl)Nc1ccccc1 | 19µM* | ? | 28.0% | ? | -7.6%
O=C(NCCc1ccc(F)cc1)NC12CC3CC(CC(C3)C1)C2 | 10.7µM* | 2.51µM* | . | 3.55µM* | .
Cc1cc(NC(=O)COC(=O)COc2ccc3c4c(c(=O)oc3c2)CCC4)no1 | -13.7% | -4.7% | 26.4% | -1.5% | -2.0%
Cc1ccc(N2CN=C(c3ccccc3)NC2=S)cc1 | 9.53µM* | ? | 27.0% | ? | -4.2%
Clc1ccc(C2=NNC(=NCc3ccc4c(c3)OCO4)SC2)cc1 | 19µM* | 14.7% | . | 15.4% | .
CC(=O)Nc1ccc(C(=O)OCCc2ccccc2)cc1 | 12µM* | 17.1% | . | 17.7% | .
O=C(/C=C/c1cccc2ccccc12)c1ccncc1 | 9.53µM* | -8.0% | -61.3% | -7.6% | 1.2%
CCCCN1C(=O)C(=O)N(CC(=O)c2ccc3c(c2)OCO3)C1=O | 0.9% | 1.0% | . | -4.0% | .
CCc1cccc(NC(=O)Cn2c(=O)n(-c3cccc(Cl)c3)c(=O)c3c2c2cc(C)ccc2n3C)c1 | 0.3% | . | 4.1% | . | .
COc1cccc(/C=N/NC(=O)c2cc(-c3ccc(C)cc3)n[nH]2)c1O | . | . | . | . | -9.3%
CCN(c1ccc(NC(=O)COC(=O)c2ccc(C)c(S(=O)(=O)N3CCOCC3)c2)cc1)C(C)C | 16.9µM* | . | -8.7% | . | -2.3%
COC(c1ccccc1)c1nnc(CCC(=O)NC2CCCCC2)o1 (centres undefined) | -15.6% | -2.5% | . | -3.1% | 1.7%
N#Cc1ccsc1NC(=O)CN(Cc1ccccc1)Cc1ccccc1 | -16.3% | -3.9% | -25.1% | -4.4% | 3.7%
COc1ccc(OC)c2c(=S)c3ccccc3[nH]c12 | . | . | . | . | -19.1%
COc1ccccc1CNC(=O)CSc1cc(C)[nH]c(=O)n1 | 1.0% | . | . | . | .
CCCN(Cc1cccs1)C(=O)Nc1cc(C)ccc1OC | 1.7% | . | . | . | .
C[C@@H]1C=C[C@](Cc2ccccc2)(C(=O)NCC2CC2)N1C(=O)c1ccccc1 | ? | 7.3% | ? | 20.2% | -0.3%
Fc1ccc(-c2cnc(-c3cccs3)o2)cc1 | 6.01µM* | 3.98µM* | 17.1% | 3.55µM* | -3.2%
COc1ccccc1/C=N/NC(=O)c1ccc2c(c1)OCO2 | 6.75µM* | 11.5% | . | 17.8% | .
NS(=O)(=O)c1ccc(CCNC(=O)c2cc(-c3ccccc3)nc3ccccc23)cc1 | ? | -1.2% | -7.1% | -18.3% | 0.5%
COc1ccc(C(=O)c2c(C)oc3ccc(O)cc23)cc1 | -13.9% | -5.3% | . | -3.3% | .
O=C1CC(c2ccc3c(c2)OCCO3)Oc2ccccc21 (centres undefined) | 21.3µM* | 3.16µM* | . | 2.82µM* | .
Cc1ccc(NC(=O)/C(C#N)=C/c2cccs2)c(C)c1 | -15.3% | 2µM* | 12.6µM* | 3.55µM* | 4.3%
CC1CCc2sc(C(=O)OCC(=O)NC(N)=O)cc2C1 (centres undefined) | ? | 0.3% | . | -7.5% | .
CCc1ccc(C2CC(=O)c3c([nH]c(C(=O)OC4CCCC4)c3C)C2)cc1 (centres undefined) | -5.3% | . | -0.3% | . | .
Cc1nc2nc(CSc3ccc(Cl)cc3)cc(=O)n2[nH]1 | ? | 0.4% | 15.5% | -2.7% | -0.2%
COc1ccc(OC)c(NC(=O)c2cc(=O)c3c(C)cc(C)cc3o2)c1 | -6.3% | . | 2.4% | . | .
COC(=O)c1noc(-c2ccc(C)cc2)n1 | 10.7µM* | -0.6% | 13.9% | -4.9% | -4.5%
